# In paper PMC4552634, “A New Set of Chemical Starting Points with Plasmodium falciparum Transmission-Blocking Potential for Antimalarial Drug Discovery” (PLoS ONE, 2015):
# The campaign covered roughly 13,000 compounds. About 3,200 (25%) showed an effect of 50% or more. Some of the results follow.
# Tested on: P. falciparum stage V gametocytes
# Set-up: BacTiter-Glo ATP luminescence viability of purified stage V gametocytes in 384-well plates, per cent inhibition versus DMSO
# Conditions: 48 h, 5 µM; inhibitor
row,SMILES,% Inhibition [%]
1,CC[C@H]1CN2CC[C@H]1C[C@H]2[C@H](O)c1cc(-c2ccc(F)cc2)nc2ccc(OC)cc12 [TCMDC-141195],81.45
2,O=C(Nc1ccc(N2CCCN(Cc3cccc(F)c3)CC2)cc1)c1ccc(F)cc1 [TCMDC-135020],-31.48
3,COc1ccc2nccc([C@@H](O)CN3CCC(NC(=O)Cc4cc5ccccc5s4)CC3)c2c1 [TCMDC-141033],-11.21
4,O=C(/C=C/c1ccc(Cl)c(Cl)c1)NCCCCCN1CCCC(CNC(=O)/C=C/c2ccccc2)C1 (stereo not drawn) [TCMDC-139582],30.13
5,Oc1cc(Nc2ccnc3cc(-c4ccc(CN5CCCCC5)o4)c(Cl)cc23)c(Cl)cc1F [TCMDC-138470],7.124
6,O=C(Nc1cccc(-c2ccc(-c3nc4ccccc4[nH]3)cc2)c1)c1cccnc1 [TCMDC-136924],-5.994
7,COc1ccc(Nc2ncc3c(-c4cccc(NC(=O)Cc5ccc(O)cc5)c4)c[nH]c3n2)cc1OC [TCMDC-135248],-43.02
8,CCCCNc1nccc2ccc(-c3ccncc3)cc12 [TCMDC-136490],-10.89
9,COc1cccc(CN2CCC(N3CCc4cc(NC(=O)c5cc(C)on5)ccc43)C2)c1OC (centres unmarked) [TCMDC-135077],7.17
10,O=S(=O)(Nc1ccc(CCN2CCC(N3CCCCC3)CC2)cc1)c1ccc2ccccc2c1 [TCMDC-134079],52.17
11,CC(CNc1ccnc(Nc2ccc3[nH]c(=O)[nH]c3c2)n1)c1ccccc1 (centres unmarked) [TCMDC-136806],-16.39
12,CC[C@]1(C)C[C@@H](NC(=O)NC(=O)c2ccc(OC)cc2)[C@]2(C)[C@H](C)CC[C@]3(CCC(=O)[C@H]32)[C@@H](C)[C@@H]1OC(=O)NC(=O)c1ccc(OC)cc1 [TCMDC-139025],34.49
13,Cn1cccc1C(=O)C(=O)Nc1ccc(-c2ccc(-c3nc4ccc(F)cc4[nH]3)cc2)cc1 [TCMDC-136780],-3.552
14,O=C1COc2ccccc2N1CCN1CCC(NCc2ccc(-c3cccs3)cc2)CC1 [TCMDC-135135],-33.37
15,Cn1c(-c2ccccc2)cc2c3c(N)nc(N)nc3ccc21 [TCMDC-137985],110.7
16,CN(C)CC(=O)Nc1cccc(Nc2nccc(NCC(O)c3ccccc3)n2)c1 (stereo not drawn) [TCMDC-136472],19.31
17,CCNC(=O)Nc1cccc(-c2cccc(-c3nc4c(C)cccc4[nH]3)c2)c1 [TCMDC-133172],-6.099
18,Cc1cccc(NC(=O)N(Cc2cc3cc(C)cc(C)c3[nH]c2=O)C2CC2)c1 [TCMDC-123651],4.214
19,CN1CCC(NCc2ccc(S(=O)(=O)Nc3ccc(Oc4cccc(Cl)c4)cc3)cc2)CC1 [TCMDC-136201],14.91
20,Cc1ccccc1Cn1ccc2c3c(N)nc(N)nc3ccc21 [TCMDC-137812],70.17
21,COc1ccc(NC(=O)[C@H](Cc2ccccc2)Nc2cc(C)nc(NCC3CCCCC3)n2)cc1 [TCMDC-134929],14.59
22,CCN(CC)CCCOC(=O)c1ccc2c(c1)-c1ccc(C(=O)OCCCN(CC)CC)c3cccc-2c13 [TCMDC-125491],109

row,SMILES,% Inhibition [%]
1,O=C(Nc1ccc2ccccc2c1)c1ccc(CN2CCC(Cc3ccccc3)CC2)cc1 [TCMDC-123818],92.78
2,CCCC(=O)NC(c1cccs1)c1cc(Cl)c2cccnc2c1O (stereo not drawn) [TCMDC-123634],68.96
3,Cc1ccccc1C1CCN(C2CCC(NC(=O)c3csc(-c4cccc(Cl)c4)n3)CC2)CC1 (centres unmarked) [TCMDC-134104],-68.67
4,CC(C)c1cn2c3c(cc(C(=O)N[C@@H](Cc4ccccc4)[C@H](O)CNC4CCOCC4)cc13)N(C)S(=O)(=O)CC2 [TCMDC-135535],2.441
5,COc1cccc(-c2cnc(N)c(-c3nc4ccc(C(F)(F)F)cc4[nH]3)c2)c1 [TCMDC-138790],13.24
6,Cc1c(CN2CCCCC2)cccc1OCCCNc1nc(NCCc2ccc(O)cc2)nc(N2CCNCC2)n1 [TCMDC-134046],87.79
7,O=C(/C=C/c1ccc(Cl)c(Cl)c1)NCCCCCN1CCCC(C(=O)Nc2ccc(F)c(Cl)c2)C1 (centres unmarked) [TCMDC-136114],-6.866
8,COc1ccccc1CNC(=O)C(=O)Nc1c(-c2ccccc2)[nH]c2ccccc12 [TCMDC-124999],-88.11
9,CCn1c(-c2nonc2N)nc2c(-c3cccc(NC(=O)Nc4cccc(OC)c4)c3)ncc(OCCCN)c21 [TCMDC-136180],96.94
10,CCc1ccc(CN2CCC(CNC(=O)c3cc(-c4cccc(C(F)(F)F)c4)cs3)C2)cc1 (centres unmarked) [TCMDC-134430],102.1
11,CC(=O)Nc1ccc(CN(Cc2ccc(C)cc2)Cc2cccc(Oc3ccccc3)c2)cc1 [TCMDC-140147],4.246
12,Nc1nc(N)c2c(ccc3c2cnn3Cc2cccnc2)n1 [TCMDC-131932],23.15
13,CC(C)CCNC(=O)C1Cc2c([nH]c3cc(Cl)ccc23)C2(CCN(CCc3ccccc3)CC2)N1 (centres unmarked) [TCMDC-141294],25.11
14,COc1ccc2nccc(NCC3(O)CCC(NCc4ccc5c(n4)NC(=O)CS5)CC3)c2n1 (centres unmarked) [TCMDC-134313],46.62
15,O=C(CCCCCc1ccccc1)NC1CCC(CN2CCC(c3c[nH]c4ccccc34)CC2)CC1 (stereo not drawn) [TCMDC-139952],95.36
16,Cc1ccc(CCC(C)NCC(O)c2cccc(C(F)(F)F)c2)cc1 (centres unmarked) [TCMDC-131446],13.09
17,CNCCNCc1cccc(-c2ccc(-c3nc4ccc(C(F)(F)F)cc4[nH]3)cc2)c1 [TCMDC-132834],79.7
18,COc1c(C2=CCN(CCCCNC(=O)c3ccc(-c4ccc(C#N)cc4)cc3)CC2)ccc2c1CCCC2 [TCMDC-138753],-8.55
19,CCc1ccccc1N1CCN(CCCC(=O)c2ccc(NC(=O)c3ccc(Cl)cc3)cc2)CC1 [TCMDC-138230],-10.32
20,Cc1[nH]c(/C=C2\C(=O)Nc3ccc(S(=O)(=O)Cc4c(Cl)cccc4Cl)cc32)c(C)c1C(=O)N1CCC[C@@H]1CN1CCCC1 [TCMDC-125885],103.4
21,O=C(Nc1ccc(Cl)cc1)Nc1cccc(CCNCc2ccccc2)c1 [TCMDC-141913],74.03
22,COc1ccccc1COc1c(C)nc(N)nc1N [TCMDC-131356],-14.22

row,SMILES,% Inhibition [%]
1,O=C(NCCc1ccccc1)N(Cc1ccccc1-c1cccc(CNC2CCCC2)c1)C1CCN(Cc2ccccc2)CC1 [TCMDC-140612],64.34
2,CN1CCN(c2ccc(Nc3ncc(Cl)c(Nc4cccnc4C(N)=O)n3)cc2)CC1 [TCMDC-134164],-84.83
3,Clc1cccc(CNc2nc(NCCc3cnc[nH]3)nc(NC3CCCCC3)n2)c1 [TCMDC-139735],0.07512
4,O=C(Nc1ccc(C(F)(F)F)cc1)c1cc(Br)cnc1NCCCn1ccnc1 [TCMDC-136699],4.282
5,O=C(NCCN1CCCC1)c1cc(-c2ccc(Cl)c(O)c2)c(-c2ccncc2)o1 [TCMDC-135295],13.58
6,O=C(/C=C/c1ccc(Cl)c(Cl)c1)NCCCCCN1CCC(NC(=O)c2ccc(F)cc2)CC1 [TCMDC-135840],0.6546
7,Cc1ccc(CNC(=O)[C@H](Cc2ccccc2)Nc2cc(C)nc(NCc3ccccc3C)n2)cc1 [TCMDC-134905],48.7
8,Cc1ccc(N2C(=O)C3C(C2=O)C2(c4ccccc4)C(=O)C3(c3ccccc3)C(c3ccccc3)=C2c2ccccc2)cc1 (stereo not drawn) [TCMDC-124241],-3.804
9,Cc1nc2ccc(/C=C/C(=O)NC3CCC(CCN4CCc5ccc(C#N)cc5CC4)CC3)cc2[nH]1 (centres unmarked) [TCMDC-139675],-3.608
10,CCCC[C@@H](C(=O)NCCc1ccc(Cl)cc1)N1C(=O)CCC1C(=O)Nc1ccc(Cl)c(Cl)c1 (stereo partly drawn) [TCMDC-141410],67.56
11,O=c1cc(NCCCNCc2[nH]c3cc(Cl)cc(Cl)c3c2Cn2cccn2)[nH]c2ccccc12 [TCMDC-140152],-2.677
12,Cc1cccc2[nH]c(-c3cccc(-c4ccc(NC(=O)COC(C)C)cc4)c3)nc12 [TCMDC-137038],26.32
13,COc1ccc(CNCCc2cccs2)cc1-c1cccc(S(=O)(=O)NCCN2CCCC2)c1 [TCMDC-132479],91.1
14,O=C(Nc1ccc(CC(=O)N2CCc3cc(Cl)c(N4CCN(C/C=C/c5ccccc5)CC4)cc32)cc1)Nc1cccc([N+](=O)[O-])c1 [TCMDC-139475],6.892
15,CCCC(CNCc1ccc(Cl)c(C(F)(F)F)c1)CNc1nc2ccncc2[nH]1 (stereo not drawn) [TCMDC-141057],56.14
16,COc1ccc(-c2cccc(NC(=O)c3ccc(F)cc3)c2)cc1CNC(C)C [TCMDC-132608],77.83
17,COc1cc2c(cc1C(F)(F)F)N(C(=O)Nc1cc(Br)cc(-c3cccnc3)c1)CC2 [TCMDC-139024],0.01985
18,CN(C(=O)/C=C/c1cc(C(F)(F)F)ccc1F)C1CCN(CCCCCNC(=O)/C=C/c2ccc(Cl)c(Cl)c2)C1 (centres unmarked) [TCMDC-139997],27.91
19,COc1ccc2nccc([C@@H](O)CN3CCC(NCc4nc5c(C#N)cccc5[nH]4)CC3)c2c1 [TCMDC-141116],-34.83
20,Cc1cc(CN2CC[C@H](NC(=O)c3ccc(Cl)c(Cl)c3)C2)ccc1OC1CCN(C)C1 (some centres unmarked) [TCMDC-140281],32.63
21,Cn1nc(C(F)(F)F)cc1-c1ccc(C(=O)Nc2ccc3c(c2)CNCC3(C)C)s1 [TCMDC-141916],39.68
